The values below come from PubChem BioAssay (NCATS).

Records with an inconclusive call do not appear. Entries that show only a call come without a potency. Calls of active or inactive are those of the source. Calls follow the shape of the full dose curve.

The test in a line: Validation screen for inhibitors of Lassa infection (AID 463096). To be noted: Lassa virus infection, cell-based; series mostly up to 46.1 µM.
Take `C[C@]12CCC(=O)C=C1CC[C@@H]1[C@@H]2CC[C@@]2(C)[C@H]1CC[C@]2(O)C(=O)CO`: the Potency entry was “inactive”.

Turning to `OC(CN1CCC(Cc2ccc(F)cc2)CC1)c1ccc(Cl)cc1` (stereo not given), the Potency result was “inactive”. Under `CN(C)CCCN1c2ccccc2Sc2ccccc21` stands “inactive”; under `CCCCNc1ccc(C(=O)OCCN(C)C)cc1`, “inactive”; under `Nc1c2c(nc3ccccc13)CCCC2`, “inactive”. Under `O=C(O)CCc1nc(-c2ccccc2)c(-c2ccccc2)o1` stands “inactive”; under `CCCOc1ccccc1-c1nc2n[nH]nc2c(=O)[nH]1`, “inactive”.

As to `CCc1cccc2c3c([nH]c12)C(CC)(CC(=O)O)OCC3` (stereo not given), the Potency entry is “inactive”. In the case of `c1ccc([C@H]2CN3CCSC3=N2)cc1`, the Potency entry was “inactive”. Under `CC(C)COCC(CN(Cc1ccccc1)c1ccccc1)N1CCCC1` (stereo not given) stands “inactive”.

As to `Nc1ccn([C@H]2CC[C@@H](CO)O2)c(=O)n1`, the Potency result was “inactive”. Next, `Cn1cnc2c1c(=O)[nH]c(=O)n2C`: “inactive”; `C[N+](C)(C)CCOC(=O)CCC(=O)OCC[N+](C)(C)C`: “inactive”; `CCOC(=O)C1=C[C@]2(CC)CCCN3CCc4c(n1c1ccccc41)[C@@H]32`: “inactive”. Under `CN(C)CC[C@@H](c1ccc(Cl)cc1)c1ccccn1` stands “inactive”; under `COc1ccc2c(c1)c(CC(=O)O)c(C)n2C(=O)c1ccc(Cl)cc1`, “inactive”; under `O=C(c1ccc(F)cc1)C1CCN(CCn2c(=O)[nH]c3ccccc3c2=O)CC1`, “inactive”.

Regarding `C[C@]12CC[C@@H]3c4ccc(O)cc4CC[C@H]3[C@@H]1CCC2=O`, the Potency result was “inactive”.

As to `NC(N)=NCCC[C@H](N)C(=O)O`, the Potency entry was “inactive”. Under `CNC[C@H](O)c1ccc(O)c(O)c1` stands “inactive”; under `c1cnc(N2CCN(Cc3ccc4c(c3)OCO4)CC2)nc1`, “inactive”; under `COC(=O)[C@@H](N)Cc1ccc(O)c(O)c1`, “inactive”. Turning to `Cn1c(=O)c2c(ncn2C)n(C)c1=O`, the Potency result was “inactive”. With `Cc1cc(C(C)(C)C)c(O)c(C)c1CC1=NCCN1`, the Potency result was “inactive”.

On to `Clc1ccc(Cn2c(CN3CCCC3)nc3ccccc32)cc1`, for which the Potency result was “inactive”. Under `CN(C)CCOC(c1ccccc1)c1ccccc1` stands “inactive”. Under `C[C@]12C=CC(=O)C=C1CC[C@H]1[C@@H]3C[C@@H](O)[C@](O)(C(=O)CO)[C@@]3(C)C[C@H](O)[C@@]12F` stands “inactive”; under `O=C(O)CP(=O)(O)O`, “inactive”; under `CCNC(=O)N1CCN(CCCC(c2ccc(F)cc2)c2ccc(F)cc2)CC1`, “inactive”. For `NCCc1ccc(O)c(O)c1`, the Potency result was “inactive”.
